An excerpt weighted towards active compounds, which were near 2.2% of everything screened.
Abeta rescue: A-beta toxicity reversal in yeast; yeast expressing A-beta42, growth rescue, OD600, 48 h; response scale: 0% DMSO, 100% iron-clioquinol control; actives 0.063% (n = 410,000); Potency, µM (doses to about 46.1 µM), usual class: activators; AID 1347071; further: nearly all actives have a fitted effect of over 55% in size
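Growth rescue measured by 600 nm absorbance after 48 h yeast culture at 30 C with compound. Values normalized between DMSO and an equimolar ferric chloride plus clioquinol control.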
Mito fusion act: inhibitors of mitochondrial division or activators of mitochondrial fusion | S. cerevisiae fusion-defective mutant growth rescue, CellTiterGlo 48 h | Potency, µM (series often up to 46.1 µM), for the others: at the top dose growth rescue (activation), most hits filed as activators | actives 0.23% (n = 320,000); further: % of control where 0% means no effect; nearly all actives have a fitted effect of over 45% in size
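Read-out: ATP-based luminescence (CellTiterGlo, 10 min ambient) reporting growth of fusion-defective ts yeast after 48 hours at 37C on glycerol/ethanol YPEG medium in the presence of compound.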
FUS yeast rescue: rescues growth of FUS-expressing yeast; S. cerevisiae FUS-expressing, growth rescue, OD600, 24 h; Potency, µM (doses to about 76.6 µM), most hits filed as activators; actives 0.24% (n = 390,000);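 further: plate controls were DMSO vehicle for no effect and reference control for full effect; nearly all actives have a fitted effect of over 55% in size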
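FUS-expressing yeast, raffinose-pregrown, induced in 2% galactose minimal medium at OD 0.005; compounds in a dilution series, 24hr at 30C. Growth restoration read as absorbance at 600 nm. CP55940 positive control, DMSO negative.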
aSyn yeast inh: rescues yeast growth from alpha-synuclein toxicity; Yeast expressing alpha-synuclein, growth rescue, BacTiter-Glo, 24 h; Potency, µM (titrated, usually from 46.1 µM), inactives show at the top dose growth rescue (activation), usual class: activators; actives 0.14% (n = 370,000); AID 652106; further: % of control where 0% means no effect; nearly all actives have a fitted effect of over 65% in size
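Screening used galactose-induced yeast with toxic alpha-synuclein levels, exposed to compound for 24 hr at 30 deg C. Cell growth, read with BacTiter-Glo luminescence, gave the measured signal.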
TDP43 rescue: TDP-43 toxicity inhibition in yeast; Potency, µM (series often up to 46.1 µM), inactives show at the highest dose growth rescue (activation), actives largely listed as activators; TDP-43 expressing yeast growth rescue, BacTiter-Glo, 24 h; actives 1.8% (n = 410,000); further: % of control where 0% means no effect; nearly all actives have a fitted effect of over 50% in size
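Cell-based yeast growth screen: TDP-43 expression induced in galactose, inoculum OD600=0.02 after raffinose pregrowth to mid-log. Read-out BacTiter-Glo luminescence at 24 hr, 30 deg C; inhibition of toxicity seen as signal increase.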
Numbers without * were called inactive; i = inactive; ? = inconclusive; . = no result shown; ! = repeats disagree. The call rests on the fitted dose curve; in most records, active means well fitted curve in the direction sought with a large enough effect; inconclusive means small, poorly fitted or top-dose-only effect, or another doubt; inactive means no such curve, though single readings can be large; an effect the other way counts as inactive or inconclusive. Potency means the concentration at half of the fitted maximal effect.

SMILES	Abeta rescue	Mito fusion act	FUS yeast rescue	aSyn yeast inh	TDP43 rescue
COc1cccc(CN(C)C(=O)c2ccc(NS(=O)(=O)c3ccc4[nH]c(=O)[nH]c4c3)cc2)c1OC	i	0%	.	2%	-4%
Cc1nn(C)c(C(=O)NC2C3CC4CC(C3)CC2C4)c1Cl (stereo not given)	i	-53%	i	7%	10µM*
CC(C)(C)c1csc(Sc2ccc([N+](=O)[O-])cn2)n1	i	3%	i	-12%	11µM*
O=[N+]([O-])c1ccc(Oc2ccc(S(=O)(=O)Nc3ccccc3)cc2)cc1	i	?	i	3%	2.8µM*
O=C(O)c1cc(C(=O)O)cc(N2C(=O)CSC2=S)c1	i	22%	i	7%	14%
CCc1nc2ccc(C(=O)Nc3cccc(OC)c3)cn2c1N(C)CCCc1ccccc1	i	.	?	-34%	35µM*
COc1cccc(Cn2ccn(-c3ccc(F)cc3)c(=O)c2=O)c1	i	.	i	.	19%
CCN1C(=NCc2cccc(C(F)(F)F)c2)N[C@@H](c2cccc(C(F)(F)F)c2)C(C(=O)OC)=C1C	.	.	.	-4%	.
COc1cc(C(=O)Nc2ccc(C(C)=O)cc2)c(Br)c(OC)c1OC	i	1%	.	-10%	5%
CCOC(=O)CS(=O)(=O)c1nc(-c2ccccc2)cc(C(F)(F)F)n1	i	-9%	i	-15%	22µM*
Cc1ccccc1CS(=O)(=O)c1nnc([C@H](CC(C)C)NC(=O)OC(C)(C)C)o1	i	-25%	i	-29%	-63%
Cc1cc(C)cc(-n2ccnc2SCC(=O)Nc2cccc3ccccc23)c1	i	.	i	10%	20µM*
O=C1c2ccccc2-c2onc3ccc(N4CCCC4)c1c23	i	-3%	?	-18%	-17%
CN(C)S(=O)(=O)c1ccc(Nc2ccc(-c3ccc4c(c3)OCCO4)nn2)cc1	i	-2%	i	-1%	-6%
CCC(NC(=O)CCc1c(C)c2cc3c(C)c(C)oc3cc2oc1=O)C(=O)N[C@@H](Cc1ccccc1)C(=O)O (stereo not given in full)	i	-3%	28µM*	5%	0%
CCOC(=O)CC[C@@]1(C(=O)OCC)C[C@@H](CC(=O)NCCc2ccccc2OC)C(=O)N2CCCC=C21	.	.	i	.	.
Cc1csc(SCC(=O)Nc2nc(-c3ccccc3)cs2)n1	i	-6%	i	-2%	14µM*
Fc1ccc(CSc2nnc(-c3ccncc3)o2)cc1	i	1%	i	0%	13µM*
Cc1ccc(CNC(=O)c2sc3ncnc(N(C)C4CCCCC4)c3c2C)cc1	i	.	i	.	?
CCOC(=O)C1CCN(c2ncnc3c2c(-c2ccccc2)cn3-c2ccc(C)c(Cl)c2)CC1	i	.	i	.	14%
CCCC(=O)OC1=C(C(C)=O)N(Cc2ccccc2)S(=O)(=O)c2ccccc21	i	.	i	.	11µM*
Cc1nc2ccc(S(=O)(=O)Nc3cccc(-c4nc5cccnc5s4)c3C)cc2s1	i	18µM*	i	11%	?
Cc1cc(F)ccc1S(=O)(=O)Nc1ccc2oc3c(c2c1)CC(C)CC3 (stereo not given)	i	.	i	.	35µM*
COc1ccccc1C(=O)Nc1nsc(-c2ccccc2)n1	i	2%	i	-6%	13µM*
CN(C)c1ccc(C=Nc2ccc(/C=C3\C=Cc4ccccc43)cc2)cc1	.	.	.	-33%	.
SMILES	Abeta rescue	Mito fusion act	FUS yeast rescue	aSyn yeast inh	TDP43 rescue
NCCCNc1ccc(Br)cn1	.	.	.	-8%	.
Cc1nc2c(-c3ccccc3)c(C)nn2c(C)c1CCC(=O)N1CCN(c2ccccc2)CC1	i	.	i	.	13µM*
COc1cccc(/C=C/c2nc(C#N)c(NCCN(C)C)o2)c1	i	.	i	.	13%
Cc1ccc(NS(=O)(=O)c2ccc3c(c2)N(C)C(=O)CC(=O)N3C)cc1Cl	i	.	i	.	5%
Cc1cc(Cl)ccc1OCCCC(=O)N1CCN(S(=O)(=O)c2ccccc2)CC1	i	?	i	18%	14µM*
C=CCN1C(=O)[C@@H](CC(=O)N2CCSCC2)[C@]2(C(=O)OC)CCCCC=C12	.	.	i	.	.

From PubChem BioAssay
